Out of some 350,000 compounds screened, about 9,900 (2.8%) were called active. A call without a number means that no potency is given here. About 15% were inconclusive and are not listed. The sample holds actives, similar compounds and a random draw of the others, so the mix is not that of the screen. The call rests on the fitted dose curve; in most records, active means well fitted activation curve with a large enough effect; inconclusive means small, poorly fitted or top-dose-only effect; inactive means no such curve, though single readings can be large or run the other way.
Experiment: A quantitative high throughput screen for small molecules that induce DNA re-replication in MCF 10a normal breast cells. Further: nearly all actives have a fitted effect of over 50% in size.
Settings: MCF 10A DNA re-replication, Hoechst nuclear intensity, 48 h; series mostly up to 46.1 µM
Excerpt: H Molecular Libraries Probe Production Network [MLPCN]
NIH Chemical Genomics Center [NCGC]
Assay Provider: Melvin DePamphilis, NICHD, NIH
Eukaryotic cells normally restrict genome duplication to once per cell division. When this process is aberrant, DNA re-replication occurs when cells reinitiate DNA replication before the first round of replication is complete. DNA re-replication induces the DNA damage response, arrests cell proliferation, and triggers apoptosis. The cell cycle components cyclin A, Cdt-1, Cdc6 and geminin are critical regulators of this process and their misregulation results in DNA re-replication in normal and cancer cells. To identify compounds that induce re-replication in normal cells, an image-based assay was used to measure DNA content of nuclei, as detected by the fluorescent DNA binding dye, Hoechst. Cell nuclei were imaged by a fluorescence scanning plate imager and compounds that induce DNA re-replication were identified by the increase of nuclei with elevated fluorescence intensity
For screening, 250 cells in 5 uL/well were dispensed into black clear 1536-well plates (Aurora) using a solenoid-based dispenser. Following transfer of 23 nL compound or DMSO vehicle by a pin tool, the plates were incubated 48 hr at 37 C and 5% CO2. After addition of 1 uL/well Hoescht stain, the plates were incubated 40 min at 37 C, 5% CO2 and total intensity of fluorescent objects (nuclei) were enumerated by an Acumen Explorer Ex3 (TTP LabTech) fluorescence scanning plate imager (405 nm excitation, 500-530 nm emission).
Keywords: NIH Roadmap, MLPCN, MLI, MLSMR, qHTS, NCGC, DNA replication, cancer
Potency means the concentration at half of the fitted maximal effect.

| SMILES | Potency |
| --- | --- |
| CC(C)c1cc(NCc2ccccn2)n2c(nc3ccccc32)c1C#N | inactive |
| COc1cc(CC(=O)Nc2nc(-c3ccc(F)c(F)c3)cs2)cc(OC)c1OC | inactive |
| Cc1cc2c(cc1C)NC1(C[C@H]3CCC(=O)N4CC[C@@H](C1)[C@@H]34)C(=NC(C)(C)CC(C)(C)C)N2 (stereo not given in full) | inactive |
| O=C(COC(=O)c1ccc2c(c1)OCCO2)NCc1ccccc1 | inactive |
| CN(C)CCCn1c(N)c(C#N)c2nc(C#N)c(C#N)nc21 | 7.31 µM (active) |
| COc1cc2c(cc1OC)C(c1ccc(C)o1)CC(=O)N2 (stereo not given) | inactive |
| O=C(CSc1nc2[nH]ncc2c(=O)[nH]1)Nc1ccc(F)cc1 | inactive |
| CCOC(=O)N1CCN(C(=O)C2CCN(c3ncnc4c3sc3cccc(F)c34)CC2)CC1 | inactive |
| CN(Cc1ccc(F)cc1)C(=O)CN1C(=O)c2ccccc2S1(=O)=O | inactive |
| CCc1ccc(C(=O)OCC(=O)Nc2cccc(S(=O)(=O)NC3=NCCCCC3)c2)cc1 | inactive |
| C=CC[C@H](CC(=O)NCCO)C(=O)N[C@@H](COC(=O)[C@@H](CC=C)Cc1ccc(F)cc1)Cc1c[nH]c2ccccc12 | inactive |
| CC(=O)c1ccc(OCCCC(=O)Nc2ccc(C)c(S(=O)(=O)N3CCOCC3)c2)cc1 | inactive |
| O=C(/C=C/c1ccco1)NC(=S)Nc1ccccc1Br | 20.6 µM (active) |
| CCC(C)c1ccc(NC(=O)COC(=O)C2CCCC2)cc1 (stereo not given) | inactive |
| CCCCNS(=O)(=O)CCNCc1ccccc1OC | inactive |
| CC(C)(C)c1cnnn1-c1ccc([N+](=O)[O-])cc1 | inactive |
| COc1ccc(CNC(=O)CN2C(=O)NC3(CCCc4sccc43)C2=O)cc1 (stereo not given) | inactive |
| CC(=O)NC(CC(=O)Nc1ccc(S(=O)(=O)N2CCOCC2)cc1)c1ccccc1 (stereo not given) | inactive |
| CC(=O)Oc1ccccc1C1=NN(C(C)=O)C(c2ccccc2)C1 (stereo not given) | inactive |
| CCc1ccc(CN(C)C(C)C(=O)Nc2ccc(S(=O)(=O)N3CCCC3)cc2)cc1 (stereo not given) | inactive |
| CN(c1cccc(NC(=O)Nc2ccc(Cl)cc2)c1)S(C)(=O)=O | 13 µM (active) |
| CCN(C(=O)CSc1nnnn1-c1ccc(OC)cc1)C1CCS(=O)(=O)C1 (stereo not given) | inactive |

| SMILES | Potency |
| --- | --- |
| O=C(COc1ccc(F)cc1Br)NCC1COc2ccccc2O1 (stereo not given) | inactive |
| O=C(Nc1cccnc1)c1ccc(Cl)cc1[N+](=O)[O-] | inactive |
| O=C(/C=C/c1ccc(Cl)c([N+](=O)[O-])c1)c1cccnc1 | 5.17 µM (active) |
| FC(F)(F)c1cc(-c2ccco2)nc(NCc2ccc(Cl)cc2)n1 | 16.4 µM (active) |
| CCN(C(=O)COC(=O)c1c(C)nn(-c2ccccc2)c1Cl)c1c(N)n(Cc2ccccc2)c(=O)[nH]c1=O | inactive |
| O=c1c2ccccc2ccc2ccc(P(=O)(O)O)cc12 | inactive |
| COc1cc(C2C(C(=O)c3ccc(C)o3)=C(O)C(=O)N2Cc2cccnc2)ccc1O (stereo not given) | inactive |
| CCOC(=O)c1sc(NC(=O)COc2ncnc3ccccc23)c(C(=O)OCC)c1C | inactive |
| Cc1nc(N2CCOCC2)sc1C(=O)NN | inactive |
| O=C(COC(=O)c1ccc(O)cc1O)NC(=O)c1ccccc1 | inactive |
| COc1ccc2[nH]c(=O)c(CNc3ccc(C)c(C)c3)cc2c1 | 14.6 µM (active) |
| C/C(=N\NC(=O)c1ccoc1C)c1ccccc1O | 7.31 µM (active) |
| O=C1COc2ccc(C(=O)COC(=O)c3ccccc3Cl)cc2N1 | inactive |
| Cc1cccc(-n2ncc(C#N)c2-n2cccc2)c1 | inactive |
| COc1ccc(S(=O)(=O)N2CCOCC2)cc1NC(=O)CSc1cc(C)ccc1C | inactive |
| Cc1onc(-c2c(F)cccc2Cl)c1C(=O)Nc1cccc(S(=O)(=O)N2CCCCC2)c1 | 14.6 µM (active) |
| COc1ccc(OC)c(C(=O)c2ccc(Cl)cc2)c1 | inactive |
| CC(=O)c1cccc(-c2ccc(CN3C(CC(C)C)C(=O)N(Cc4cn(CC5CCCCC5)nn4)CCS3(=O)=O)cc2)c1 (stereo not given) | inactive |
| COc1ccc(N(C(=O)c2snc(C(N)=O)c2N)C(C(=O)NC2CCCC2)c2ccc(C)o2)c(OC)c1 (stereo not given) | 20.6 µM (active) |
| CCCCN1CC(COc2ccccc2)Oc2cccc(F)c2S1(=O)=O (stereo not given) | inactive |
| COc1ccc(S(=O)(=O)N2CCOCC2)cc1NC(=O)Cc1coc2cc(C)ccc12 | inactive |
| COc1ccc(Br)cc1CN(C)C(=O)C1CC(=O)N(C2CCCC2)C1 (stereo not given) | inactive |

| SMILES | Potency |
| --- | --- |
| Cc1nn(-c2ccccc2)c(C)c1C(=O)OCC(=O)NC(=O)NC1CCCCC1 | inactive |
| CCCCCCSc1ccc([C@@H]2[C@H]3C(=O)N(CC)C(=O)[C@H]3[C@]3(C(=O)OC)CCCCN23)cc1 | inactive |
| Cc1ccccc1Nc1nnc(C)c(=O)[nH]1 | inactive |
| Cc1ccc(CNC(=O)COC(=O)C2CCC2)cc1 | inactive |
| CCOc1cccc(/C=C/c2ccc3ccccc3n2)c1OC(C)=O | 23.1 µM (active) |
| Cc1coc2c(O)cc3c(c12)OC1(N2CCCCC2)C(=O)NCCCC31 (stereo not given) | 18.4 µM (active) |
| CN1CCN(CC(O)COCc2ccc3c(c2)OCO3)CC1 (stereo not given) | 20.6 µM (active) |
| CSc1nc(C)cc(SC(C(C)=O)C(=O)Nc2ccccc2)n1 (stereo not given) | inactive |
| CCOC(=O)CSC1=C(C#N)C(c2sccc2C)CC(=O)N1 (stereo not given) | 2 µM (active) |
| COC1C(CO)OC(n2cnc3c(=S)nc(N)[nH]c32)C1O (stereo not given) | inactive |
| CCOC(=O)c1c(-c2ccccc2)csc1NC(=S)NC(=O)c1ccccc1 | inactive |
| CC(OC(=O)Cc1ccc(F)cc1)C(=O)N1CCc2ccccc21 (stereo not given) | inactive |
| CSc1ncccc1C(=O)NCC(c1ccco1)N1CCCCC1 (stereo not given) | inactive |
| Cc1nc2ccccc2c(=O)n1Cc1ccc([N+](=O)[O-])cc1 | inactive |
| C[C@H](CO)N1C[C@H](C)[C@@H](CN(C)S(=O)(=O)c2ccc(F)cc2)Oc2ccc(NC(=O)CCC(F)(F)F)cc2C1=O | inactive |
| NC(N)=N/N=C/c1ccc(Cl)c([N+](=O)[O-])c1 | inactive |
| O=C(COC(=O)c1c(Cl)cccc1Cl)Nc1cccc(S(=O)(=O)NC2=NCCCCC2)c1 | inactive |
| COc1ccc(OCCCON2C(=O)c3ccccc3C2=O)cc1 | inactive |
| O=C(N[C@H]1C/C=C\C(c2cccc(F)c2)N(Cc2ccccc2)C(=O)C1)OCC1c2ccccc2-c2ccccc21 (stereo not given in full) | inactive |
| COc1ccc(/C=C/C(=O)OCC(=O)Nc2cccc(Oc3ccccc3)c2)c(OC)c1 | inactive |
| Cc1ccc(S(=O)(=O)n2oc(=O)c(C3CCCCC3)c2N)cc1 | inactive |
